Results as given in PubChem BioAssay (NCI).
Compounds without any hit were thinned out: in the full panel of roughly 83,000, 20% have a hit.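 Interpretation: 100, growth as untreated; towards 0, rising growth inhibition; 0, no net growth; 0 to -100, cell death. Compounds scoring below 10 were considered active.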 The source made the active and inactive calls.

Each compound was assayed on HL-60(TB) leukemia (assay: NCI-60 one-dose screen, 48 h (100 = growth as untreated, 0 = no growth, -100 = all killed)). Conditions: 10 µM unless noted.
Experimental: Growth inhibition of the HL-60(TB) human tumor cell line is measured as a screen for anti-cancer activity. Cells are grown in 96 well plates and exposed to the test compound for 48 hours. Compounds are tested at a single concentration, which is 10^-5 M for most compounds. The reported endpoint is percent growth (GI% or GIPRCNT), where numbers from 0 - 100% represent growth inhibition, and numbers from -100% - 0 represent cell death. For example, a value of 40 represents 60% growth inhibition. A value of 0 means no net growth occurred over the course of the experiment. A value of -40 indicates 40% of cells at the beginning of the experiment died by the end of the experiment. A value of -100 means all cells are dead at the end of the experiment.
NCI-60 Human Tumor Cell Lines Screen was performed using the standard one-dose NCI protocol, which is described in more detail at https://dtp.cancer.gov/discovery_development/nci-60/default.htm.
Compounds with GIPRCNT values below 10 were considered active. Activity score was based on GIPRCNT using the following formula: […]
Score is 0 for GIPRCNT values of 100 or above, 50 for GIPRCNT values of 0, and 100 for GIPRCNT values of -100.
With `O=C(/C=C/c1ccc(F)cc1)c1nc2ccccc2n1Cc1ccc(F)cc1` the growth was 6.99% (active). For `COc1ccc(C(SCCNCc2cc(N(C)C)ccn2)(c2ccccc2)c2ccccc2)cc1`, the growth was -43.7% (active). With `C=CCSc1nnc(-c2ccc(-c3nc4ccccc4[nH]3)cc2)o1` the growth was 57.6% (inactive). With `COc1ccc(/C=C/c2nc3ccccc3c(=O)n2CC(=O)Nc2ccccc2)cc1` the growth was 94.1% (inactive). `O=C(NN1C(=O)/C(=C/C=C/c2ccc([N+](=O)[O-])o2)SC1=S)c1ccc([N+](=O)[O-])cc1` was tested, and the growth was -7.3% (active). For `O=C(Nc1nc2ccc([N+](=O)[O-])cc2s1)Nc1ccccc1I`, the growth was -1.54% (active). `C#CCOc1cc(N(CC)CC)ccc1C(C(=O)NC(C)(C)C)N(C(=O)C1CCc2cc(F)ccc2O1)c1ccc(Br)cc1` (stereo not given) was tested, and the growth was 44.7% (inactive). In the case of `CN(C)c1nc(NCCNS(=O)(=O)c2ccc(C(=O)/C=C/c3ccccc3)cc2)nc(Nc2ccc(F)cc2)n1`, the growth is reported as 14% (inactive). `COc1ccc(-c2ccc(SCC(=O)Nc3ccc(C#N)cc3)nn2)cc1` was tested, and the growth was 95.8% (inactive). `CN1C(=O)N(C)C2SC(N/N=C/c3ccccc3F)=NC21` (stereo not given) was tested, and the growth was 1.5% (active). `O=C(/C=C1\C(=O)N(Cc2ccccc2)c2ccccc21)c1cc2ccccc2oc1=O` was tested, and the growth was 93% (inactive). In the case of `NS(=O)(=O)c1ccc(Nc2nc(N/N=C/c3cc(Br)c(O)c(Br)c3)nc(Nc3ccccc3)n2)cc1`, the growth is reported as 47.3% (inactive). In the case of `Cc1ccc2c(c1)C(=O)/C(=C/c1c[nH]c3ccccc13)S2`, the growth is reported as 14.9% (inactive). `CC(C)C1=C[C@@]23CC[C@@H]4[C@](C)(CCC[C@]4(C)C(=O)NCc4ccccc4)[C@H]2C[C@@H]1[C@H]1C(=O)OC(=O)[C@H]13` was tested, and the growth was 3.62% (active). `CC1(C)CC[C@]2(C(=O)O)CC[C@]3(C)C(=CCC4[C@@]5(C)C[C@@H](O)[C@@H]6OC(c7ccc(F)cc7)OC[C@@]6(C)C5CC[C@]43C)C2C1` (stereo not given in full) was tested, and the growth was 3.11% (active). For `O=C1/C(=C/c2cnc(-c3ccccc3)s2)SC(=S)N1Cc1ccc2c(c1)OCO2`, the growth was 69% (inactive). For `C=CC[Se]C(=O)c1ccc(C(=O)[Se]CC=C)s1`, the growth was -31.6% (active). With `O=C(NO)c1ccc(CNc2nc(-c3ccccc3)c3ccccc3n2)cc1` the growth was -4.14% (active). With `CC1=C(C(=O)OCc2ccccc2)C(c2c(O)cc(O)cc2O)n2c(nc3ccccc32)N1` (stereo not given) the growth was 27.2% (inactive). For `Cc1cccc(-c2nc(Nc3cccc(S(N)(=O)=O)c3)c3ccccc3n2)c1`, the growth was 44.9% (inactive). `Fc1ccc(Nc2nnc(-c3c[nH]c4ccccc34)o2)cc1` was tested, and the growth was 44.8% (inactive). `COc1cc2c(c(OC)c1OC)C(=O)CC(c1cccc(NC(=O)c3cccc(N)c3)c1)O2` (stereo not given) was tested, and the growth was 86.4% (inactive). In the case of `COC(=O)C[C@](O)(CCC(C)C)C(=O)O[C@@H]1C(OC)=C[C@]23CCCN2CCc2cc4c(cc2[C@H]13)OCO4`, the growth is reported as -31% (active). For `COc1ccc2c(c1)C(=N/N=C(\C)c1ccc(OC)c(S(N)(=O)=O)c1)C(=O)N2`, the growth was 91.7% (inactive). With `Cc1ccc(-c2cc(C(=O)N=Nc3c(O)[nH]c4ccccc34)c3ccccc3n2)cc1` the growth was 28.2% (inactive). `CC(=O)Nc1ccc(-c2cn(-c3cccc(C(=O)Nc4cc(C(F)(F)F)cc(C(F)(F)F)c4)c3)nn2)cn1` was tested, and the growth was -60.5% (active). For `CCOc1ccc(/C=N/NC(=O)Cn2nc(Cc3ccc(OC)cc3)c3onc(C)c3c2=O)cc1`, the growth was 57.5% (inactive). In the case of `CC12CC[C@@H]3[C@]4(C)COC(c5c(F)cccc5F)O[C@@H]4CC[C@@]3(C)[C@@H]1CC(C1=CCOC1=O)O2` (stereo not given in full), the growth is reported as 60.3% (inactive). For `Cc1ccc(C(=O)CSc2nc3ccc(F)cc3c(=O)n2-c2ccc(Cl)cc2)cc1`, the growth was 117% (inactive). `Cn1cc(-c2nnc(N)nc2-c2c[nH]c3ccccc23)c2cc(Br)cnc21` was tested, and the growth was 13.6% (inactive). For `CC[C@@]12CC(C(=O)OC)=C3Nc4cc5c(cc4[C@@]34CCN(C[C@H]3O[C@H]31)[C@@H]24)[C@@H]1[C@H](O5)[C@@H](O)[C@@]2(CC)CC(C(=O)OC)=C3Nc4cc(O)ccc4[C@@]34CCN1[C@@H]24`, the growth was -39.1% (active). `O=[N+]([O-])c1cccc(-c2nnc3c(/C=C/c4ccccc4O)nc4ccccc4n23)c1` was tested, and the growth was 52.5% (inactive). In the case of `N#Cc1c(NC(=O)c2ccc(C(F)(F)F)cc2)sc2c1CCC(=O)C2`, the growth is reported as 7.73% (active). `COC[C@@H](CC(C)C)N=C1NC(=O)/C(=C/c2ccc3ncsc3c2)N1` was tested, and the growth was 1.21% (active). `C=C1CCC2C3(C)COC(c4ccco4)OC3CCC2(C)C1CC(Sc1ccccc1)C1=CCOC1=O` (stereo not given) was tested, and the growth was -21.6% (active). `O=C(N/N=C/c1ccc(-c2cccc([N+](=O)[O-])c2)s1)c1[nH]c2ccc(Br)cc2c1-c1ccccc1` was tested, and the growth was 81.4% (inactive). With `CCCSc1nc(NCCc2c[nH]c3ccccc23)c(C#N)c(-c2ccc(OC)cc2)n1` the growth was 40.7% (inactive). For `CCOc1ccccc1NC(=O)N/C(N)=N/c1nc2ccccc2s1`, the growth was -23.4% (active). In the case of `COc1ccc2oc3c4[nH]c5ccccc5c4c4c(c3c2c1)C(=O)N(C(=O)OC(C)(C)C)C4=O`, the growth is reported as -7.65% (active). In the case of `C=C1CCC2C3(C)COC(c4c(F)cccc4F)OC3CCC2(C)C1C/C=C1/C(=O)OCC1O` (stereo not given), the growth is reported as 6.75% (active).
